Results taken from PubChem BioAssay AID1159580 (chemical genetic matrix, 2015).
The campaign covered roughly 5,500 compounds. About 2,000 (36%) were called active. Another 18% or so got no clear call; they are omitted. This is one part of the list. Unmarked numbers belong to inactive results. No stated cut-off is given here; in the data, active means normalized growth mostly below about 0.91 (no sharp cut-off); inconclusive means no clear call, values can overlap the other calls; inactive means mostly above about 0.92.

Assay: chemical genetic growth profiling, strain panel (AID 1159580);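 further: tested at 20 µM; growth read once vehicle control cultures reached saturation at 30 °C; 1 = growth at the plate median or of vehicle wells; lower values mean less growth of the strain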
Conditions: S. cerevisiae deletion strains, growth OD
[1] = locus YHR030C, strain SLT2, active compounds read low

Oc1cc(Cl)ccc1Oc1ccc(Cl)cc1Cl
normalized growth (locus YAL021C, strain ccr4, active compounds read low): 0.0638 (active) | normalized growth (locus YAL026C, strain drs2, active compounds read low): 0.0609 (active) | normalized growth (locus YAL030W, strain snc1, active compounds read low): 0.0536 (active) | normalized growth (locus YBL061C, strain skt5, active compounds read low): 0.0556 (active) | normalized growth (locus YBR009C, strain hhf1, active compounds read low): 0.061 (active) | normalized growth (locus YBR023C, strain chs3, active compounds read low): 0.0591 (active) | normalized growth (locus YBR171W, strain sec66, active compounds read low): 0.0725 (active) | normalized growth (locus YBR231C, strain swc5, active compounds read low): 0.0579 (active) | normalized growth (locus YBR279W, strain paf1, active compounds read low): 0.0562 (active) | normalized growth (locus YCL011C, strain gbp2, active compounds read low): 0.0544 (active) | normalized growth (locus YCL016C, strain dcc1, active compounds read low): 0.0625 (active) | normalized growth (locus YCL069W, strain vba3, active compounds read low): 0.0589 (active) | normalized growth (locus YCR088W, strain abp1, active compounds read low): 0.0589 (active) | normalized growth (locus YDL005C, strain med2, active compounds read low): 0.0705 (active) | normalized growth (locus YDL040C, strain nat1, active compounds read low): 0.0546 (active) | normalized growth (locus YDR001C, strain nth1, active compounds read low): 0.0558 (active) | normalized growth (locus YDR069C, strain doa4, active compounds read low): 0.0627 (active) | normalized growth (locus YDR137W, strain rgp1, active compounds read low): 0.0997 (active) | normalized growth (locus YDR159W, strain sac3, active compounds read low): 0.0882 (active) | normalized growth (locus YDR195W, strain ref2): 0.117 (active) | normalized growth (locus YDR297W, strain sur2, active compounds read low): 0.0544 (active) | normalized growth (locus YDR334W, strain swr1, active compounds read low): 0.0588 (active) | normalized growth (locus YDR335W, strain msn5, active compounds read low): 0.0583 (active) | normalized growth (locus YDR392W, strain spt3, active compounds read low): 0.0729 (active) | normalized growth (locus YEL003W, strain gim4, active compounds read low): 0.0524 (active) | normalized growth (locus YEL037C, strain rad23, active compounds read low): 0.0551 (active) | normalized growth (locus YEL061C, strain CIN8 (second series), active compounds read low): 0.0576 (active) | normalized growth (locus YER015W, strain faa2, active compounds read low): 0.0585 (active) | normalized growth (locus YER016W, strain bim1, active compounds read low): 0.0591 (active) | normalized growth (locus YER111C, strain swi4, active compounds read low): 0.0671 (active) | normalized growth (locus YER155C, strain BEM2 (second series), active compounds read low): 0.0885 (active) | normalized growth (locus YFR010W, strain ubp6, active compounds read low): 0.0707 (active) | normalized growth (locus YGL167C, strain pmr1, active compounds read low): 0.0693 (active) | normalized growth (locus YGL173C, strain kem1, active compounds read low): 0.0649 (active) | normalized growth (locus YGL227W, strain vid30, active compounds read low): 0.0625 (active) | normalized growth (locus YGL240W, strain doc1, active compounds read low): 0.0739 (active) | normalized growth (locus YGL253W, strain hxk2, active compounds read low): 0.054 (active) | normalized growth (locus YHR013C, strain ard1, active compounds read low): 0.104 (active) | normalized growth (locus YHR027C, strain rpn1, active compounds read low): 0.059 (active) | normalized growth [1]: 0.104 (active) | normalized growth (locus YHR079C, strain IRE1, active compounds read low): 0.121 (active) | normalized growth (locus YHR142W, strain chs7, active compounds read low): 0.0756 (active) | normalized growth (locus YJL092W, strain hpr5, active compounds read low): 0.0585 (active) | normalized growth (locus YJL095W, strain BCK1 (second series), active compounds read low): 0.0552 (active) | normalized growth (locus YJL095W, strain BCK1, active compounds read low): 0.127 (active) | normalized growth (locus YJL115W, strain asf1, active compounds read low): 0.0692 (active) | normalized growth (locus YJL129C, strain trk1, active compounds read low): 0.084 (active) | normalized growth (locus YJL154C, strain vps35, active compounds read low): 0.0565 (active) | normalized growth (locus YJL164C, strain tpk1, active compounds read low): 0.0601 (active) | normalized growth (locus YJL166W, strain qcr8, active compounds read low): 0.0623 (active) | normalized growth (locus YJR066W, strain TOR1, active compounds read low): -0.00201 (active) | normalized growth (locus YKL160W, strain elf1, active compounds read low): 0.0596 (active) | normalized growth (locus YKR026C, strain gcn3, active compounds read low): 0.0592 (active) | normalized growth (locus YKR091W, strain srl3, active compounds read low): 0.0544 (active) | normalized growth (locus YLL001W, strain dnm1, active compounds read low): 0.0612 (active) | normalized growth (locus YLL026W, active compounds read low): 0.0561 (active) | normalized growth (locus YLL041C, strain sdh2, active compounds read low): 0.0533 (active) | normalized growth (locus YLR027C, strain aat2, active compounds read low): 0.0538 (active) | normalized growth (locus YLR113W, strain HOG1, active compounds read low): 0.158 (active) | normalized growth (locus YLR221C, strain rsa3, active compounds read low): 0.0589 (active) | normalized growth (locus YLR258W, strain gsy2, active compounds read low): 0.0574 (active) | normalized growth (locus YLR262C, strain YPT6 (second series), active compounds read low): 0.0751 (active) | normalized growth (locus YLR320W, strain mms22, active compounds read low): 0.0752 (active) | normalized growth (locus YLR342W, strain FKS1, active compounds read low): 0.0642 (active) | normalized growth (locus YLR357W, strain rsc2, active compounds read low): 0.118 (active) | normalized growth (locus YLR370C, strain arc18, active compounds read low): 0.0628 (active) | normalized growth (locus YLR384C, strain iki3, active compounds read low): 0.057 (active) | normalized growth (locus YML120C, strain ndi1, active compounds read low): 0.0562 (active) | normalized growth (locus YMR058W, strain fet3, active compounds read low): 0.0596 (active) | normalized growth (locus YMR125W, strain sto1, active compounds read low): 0.0732 (active) | normalized growth (locus YMR129W, active compounds read low): 0.0549 (active) | normalized growth (locus YMR205C, strain PFK2, active compounds read low): 0.0834 (active) | normalized growth (locus YMR231W, strain pep5, active compounds read low): 0.0636 (active) | normalized growth (locus YNL071W, strain lat1, active compounds read low): 0.0584 (active) | normalized growth (locus YNL183C, strain NPR1, active compounds read low): 0.00315 (active) | normalized growth (locus YNL209W, strain ssb2, active compounds read low): 0.0563 (active) | normalized growth (locus YNL248C, strain rpa49, active compounds read low): 0.0865 (active) | normalized growth (locus YNL322C, strain KRE1 (second series), active compounds read low): 0.0621 (active) | normalized growth (locus YNR049C, strain mso1, active compounds read low): 0.0553 (active) | normalized growth (locus YOR001W, strain rrp6, active compounds read low): 0.0701 (active) | normalized growth (locus YOR070C, strain gyp1, active compounds read low): 0.0564 (active) | normalized growth (locus YOR080W, strain dia2, active compounds read low): 0.0614 (active) | normalized growth (locus YOR083W, strain WHI5, active compounds read low): 0.0594 (active) | normalized growth (locus YOR106W, strain vam3, active compounds read low): 0.066 (active) | normalized growth (locus YOR231W, strain MKK1, active compounds read low): 0.109 (active) | normalized growth (locus YOR265W, strain rbl2, active compounds read low): 0.0537 (active) | normalized growth (locus YOR270C, strain vph1, active compounds read low): 0.0953 (active) | normalized growth (locus YOR290C, strain snf2, active compounds read low): 0.0603 (active) | normalized growth (locus YPL051W, strain arl3, active compounds read low): 0.0598 (active) | normalized growth (locus YPL078C, strain atp4, active compounds read low): 0.0627 (active) | normalized growth (locus YPL106C, strain sse1, active compounds read low): 0.103 (active) | normalized growth (locus YPL240C, strain hsp82, active compounds read low): 0.0561 (active) | normalized growth (locus YPL256C, strain CLN2, active compounds read low): 0.121 (active)

N#CCOc1ccc(Cl)cc1Cl
normalized growth (locus YAL013W, strain DEP1, active compounds read low): 0.99 | normalized growth (locus YBR229C, strain ROT2, active compounds read low): 0.97 | normalized growth (locus YDL101C, strain DUN1, active compounds read low): 0.976 | normalized growth (locus YDR150W, strain NUM1, active compounds read low): 0.95 | normalized growth (locus YEL061C, strain CIN8, active compounds read low): 0.99 | normalized growth (locus YGR078C, strain PAC10, active compounds read low): 0.965 | normalized growth [1]: 0.95 | normalized growth (locus YHR087W, strain rtc3, active compounds read low): 0.977 | normalized growth (locus YJR043C, strain POL32, active compounds read low): 0.975 | normalized growth (locus YJR075W, strain HOC1, active compounds read low): 0.915 | normalized growth (locus YLR039C, strain RIC1, active compounds read low): 1.07 | normalized growth (locus YLR058C, strain SHM2 (second series), active compounds read low): 0.954 | normalized growth (locus YLR085C, strain ARP6, active compounds read low): 1 | normalized growth (locus YLR262C, strain YPT6, active compounds read low): 1.01 | normalized growth (locus YML094W, strain GIM5, active compounds read low): 0.983 | normalized growth (locus YMR219W, strain ESC1, active compounds read low): 0.955 | normalized growth (locus YMR263W, strain SAP30, active compounds read low): 0.987 | normalized growth (locus YMR307W, strain GAS1, active compounds read low): 1.06 | normalized growth (locus YNL153C, strain GIM3, active compounds read low): 0.997 | normalized growth (locus YNL298W, strain CLA4 (second series), active compounds read low): 1.02 | normalized growth (locus YNL322C, strain KRE1, active compounds read low): 0.96 | normalized growth (locus YNR030W, strain Alg12, active compounds read low): 0.997 | normalized growth (locus YOL006C, strain TOP1, active compounds read low): 1.06 | normalized growth (locus YPL055C, strain LGE1, active compounds read low): 1.12 | normalized growth (locus YPL241C, strain CIN2, active compounds read low): 0.985 | normalized growth (locus YPR135W, strain CTF4, active compounds read low): 0.968
